PostGolgi yeast – growth inhibition of a yeast mutant, post-Golgi transport screen. inhibition, % at 10 µM. post-Golgi transport phenotypic cell assay. 98,000 compounds, 0.9% hits;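 also: yeast cells grown in 1536-well plates; yeast grown about 18 h at 30C before absorbance read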
PostGolgi ctrl – inhibits growth of the yeast control strain. 98,000 compounds, 5% hits. inhibition, % at 10 µM. efflux-deficient yeast background strain, growth absorbance A615, 16 h
CYP2C19 act – increases human CYP2C19 enzyme activity | 96,000 tested, under 10 active | recombinant CYP2C19, luciferin-H EGE luminescence; active compounds read high; 0 = fully inhibited enzyme, 1 = untreated enzyme | activation factor at 5 µM | P33261;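 active = activation factor of at least 2 at 5 µM in the primary screen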
Target sequence (P33261 whole entry, looked up): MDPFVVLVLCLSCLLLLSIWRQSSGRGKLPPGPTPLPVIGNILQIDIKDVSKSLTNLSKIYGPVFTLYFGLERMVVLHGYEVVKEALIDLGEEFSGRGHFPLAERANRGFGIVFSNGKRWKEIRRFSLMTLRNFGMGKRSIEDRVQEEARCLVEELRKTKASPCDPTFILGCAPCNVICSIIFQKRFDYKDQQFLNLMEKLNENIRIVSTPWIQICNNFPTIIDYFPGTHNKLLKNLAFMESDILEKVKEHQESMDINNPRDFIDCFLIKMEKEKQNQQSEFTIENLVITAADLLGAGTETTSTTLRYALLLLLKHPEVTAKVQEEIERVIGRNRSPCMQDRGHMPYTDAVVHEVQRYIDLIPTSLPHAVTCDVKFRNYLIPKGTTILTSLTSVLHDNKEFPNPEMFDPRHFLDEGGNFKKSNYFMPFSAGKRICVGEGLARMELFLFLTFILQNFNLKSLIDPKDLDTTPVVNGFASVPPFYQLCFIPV
CYP2C19 inh – human CYP2C19 inhibition; P33261; CYP2C19 Supersomes, luciferin-H EGE luminescence, 30 min; inhibition, % at 5 µM; 96,000 compounds, 21% hits; AID 778;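 active = CYP2C19 inhibition above a set limit at 5 µM in the primary screen, cut at about 50% in these data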
CYP2C9 activ – activators of human CYP2C9; AID 1024; P11712; activation factor at 5 µM; 96,000 compounds, 1.4% hits; recombinant CYP2C9, luciferin-H conversion, luminescence; active compounds read high; factor 1 = untreated enzyme, 0 = blocked;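 active = activation factor of 2 or more for CYP2C9 at a 5 µM dose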
CYP2C9 inhib – human CYP2C9 inhibition. 96,000 compounds, 20% hits. inhibition, % at 5 µM. P11712. CYP2C9 Supersomes, luciferin-H conversion, luminescence;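 active = blocking of liver enzyme CYP2C9 beyond about 50% at 5 µM, limit read from the data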
A number is an active result; 0 = inactive; - = no result given. Most compounds without a hit are left out; they make up all but 32% or so of the library. Rule as the data show it, unless noted: active = inhibition above about 30%; inactive = the rest.

SMILES	PostGolgi yeast	PostGolgi ctrl	CYP2C19 act	CYP2C19 inh	CYP2C9 activ	CYP2C9 inhib
Cc1ccccc1Cn1cnc2c(cnn2C(C)(C)C)c1=O	0	0	0	67.5	0	0
COc1ccc(NCc2cc3cc(OC)ccc3[nH]c2=O)cc1	0	0	0	52	0	0
Cc1ccccc1-c1noc(CCC(=O)NCC2CCCO2)n1 (stereo unspecified)	0	0	0	0	0	0
CCOc1ccccc1C(=O)OCC(=O)Nc1ccc(N2CCCCC2)cc1	0	0	0	0	0	0
COCc1cc(C)n(CC(=O)Nc2ccccc2C(=O)OC)c(=O)c1C#N	0	0	0	0	0	0
Cc1ccc(C)c(S(=O)(=O)NCc2cccnc2)c1	0	0	-	-	-	-
O=C1c2ccccc2NC(c2ccc3c(c2)OCCO3)N1c1ccc2c(c1)OCCO2 (stereo unspecified)	0	0	0	79.4	0	94.4
COc1ccccc1NC(=O)N1c2ccc(F)cc2CCC1C (stereo unspecified)	0	0	0	0	0	0
Cc1ccc(N2C(=O)CC2(C#N)c2ccc(OCc3ccccc3)cc2)cc1 (stereo unspecified)	0	0	0	0	0	62
CC1=C(C(=O)NCc2ccccc2)C(c2ccccc2OCC(N)=O)NC(=O)N1 (stereo unspecified)	0	0	0	0	0	0
COC(=O)c1cc(COc2ccc3c4c(c(=O)oc3c2)CCCC4)c(C)o1	0	0	0	0	0	0
O=C(NCCCCc1ccccc1)C1CC(c2ccccc2[N+](=O)[O-])=NO1 (stereo unspecified)	0	0	0	51	0	0
COC(=O)C(Cc1ccc(OC(=O)c2ccc(C)cc2)cc1)N1Cc2ccccc2C1=O (stereo unspecified)	0	0	0	0	0	50
Cc1cccc(C)c1NC(=O)N1C(C(=O)O)CSC1C(=O)O (stereo unspecified)	0	0	0	0	0	0
COc1cc(OC)cc(-n2nnnc2SCC(=O)NC2CCCC2)c1	0	0	0	0	3.1	0
Cc1noc(C)c1S(=O)(=O)NCc1ccc2c(c1)OCO2	0	0	0	93	0	98
CN(CC(=O)NCc1ccco1)S(=O)(=O)c1ccc2c(c1)n(C)c(=O)c(=O)n2C	0	0	0	0	0	0
CN(C)c1nc(SCCOC(=O)Nc2ccccc2)nc(N(C)C)n1	0	0	0	98.7	0	67.8
CCC(C)(C(=O)NC1CCCC1)N(Cc1ccco1)C(=O)c1ccc2c(c1)OCO2 (stereo unspecified)	0	0	0	0	0	0
O=C(CSc1nc2ccccc2o1)Nc1ccc(N2CCOCC2)cc1	0	0	0	0	0	0
CCOC(=O)N1CCC(N2C(=O)c3ccc(C(=O)NCc4ccco4)cc3C2=O)CC1	0	0	0	0	0	0
CCCCOCP(=O)(CC)COCCCC	0	0	0	0	0	0
COC(=O)c1ccc(COC(=O)c2ccc(-n3cnnn3)cc2)o1	0	0	0	0	0	64
CC(C)(C)C(=O)CN1C(=O)C2(OCCO2)c2ccccc21	0	0	0	0	0	0
CC(C)c1ccc(NC(=O)C(c2ccccc2)N2CCOCC2)cc1 (stereo unspecified)	0	0	0	55	0	68
SMILES	PostGolgi yeast	PostGolgi ctrl	CYP2C19 act	CYP2C19 inh	CYP2C9 activ	CYP2C9 inhib
Cc1ccc(-n2nc(C(=O)N/N=C/c3cccc(C(F)(F)F)c3)c3ccccc3c2=O)cc1C	0	0	0	0	0	0
Cc1nc2c(o1)CCc1ccccc1C2N1CCN(C)CC1 (stereo unspecified)	0	0	0	0	0	0
CN(Cc1nc(-c2ccncc2)no1)S(=O)(=O)c1ccc(Br)cc1	0	31	0	89	0	93
FC(F)(F)c1cnc(-n2cc[nH]c2=S)c(Cl)c1	0	0	0	0	0	0
O=C(NCCc1ccccc1)c1noc2c1CCCCC2	0	0	0	0	0	0
CCOc1ccc(-n2cc(C(=O)Nc3cccc(OC)c3)c3cc(OC)c(OC)cc3c2=O)cc1	0	0	0	0	0	0
CCc1ccc(S(=O)(=O)NCc2cn3ccccc3n2)s1	0	0	0	86	0	0
CCOC(=O)c1c(-c2cccs2)csc1NC(=O)CSc1ncn[nH]1	0	0	0	86.1	0	94.7
O=C(N/N=C/c1ccc(F)cc1)c1sccc1OCc1ccc(F)cc1	0	34	0	0	0	0
COc1ccc(OC)c(NS(=O)(=O)c2ccc3c(c2)n(C)c(=O)n3C)c1	0	0	0	78	0	0
O=C(Nc1cccc(F)c1)N(Cc1ccc(Cl)cc1)CC(O)C(F)(F)F (stereo unspecified)	0	58	0	0	0	0
COc1ccc2[nH]c(=S)[nH]c2c1	0	0	0	0	0	0
CCc1nc(SCC(=O)c2cc(C)ccc2C)n[nH]1	0	0	0	0	0	0
c1cncc(-c2nc(-c3cccs3)cs2)c1	0	0	0	70	0	0
OCCN(Cc1ccccc1)CC1CC2C=CC1C2 (stereo unspecified)	0	0	0	0	0	0
COc1ccc(C2=CSC(/N=C/c3ccc(F)cc3)=NN2)cc1	0	0	0	0	0	0
O=C(c1ccc(O)cc1)c1ccc(Cl)cc1	0	0	0	0	0	0
O=C1c2ccccc2NC(c2ccc3c(c2)OCO3)N1O (stereo unspecified)	0	0	0	0	0	0
CC1=NN(C(=O)Cc2ccc([N+](=O)[O-])cc2)C(O)(c2ccccc2)C1 (stereo unspecified)	0	0	0	59	0	0
CCOc1cc(S(=O)(=O)NCc2ccc3c(c2)OCO3)c(C)cc1C	0	0	0	86	0	91
CCOC(=O)C1=C(C)Nc2nc(SCC)nn2C1c1ccc(OC)cc1 (stereo unspecified)	0	0	0	0	0	0
COC(=O)c1cc(COc2ccc3oc(C)c(C(=O)OC(C)C)c3c2)c(C)o1	0	0	0	88	0	84
Cc1cccc(-c2noc(CCC(=O)NCC3CCCO3)n2)c1 (stereo unspecified)	0	0	0	60	0	0
CCOc1ccccc1NC(=O)Cn1cnc2c(nnn2-c2cccc(OC)c2)c1=O	0	0	-	-	-	-
C=CCn1c(CCNC(=O)c2ccccc2F)nnc1SCc1nc2ccccc2c(=O)[nH]1	0	0	0	0	0	0
SMILES	PostGolgi yeast	PostGolgi ctrl	CYP2C19 act	CYP2C19 inh	CYP2C9 activ	CYP2C9 inhib
Cc1nc2scc(-c3ccc(Cl)cc3)c2c(=O)o1	0	0	0	0	0	0
Cc1ccc2nc3c(c(N)c2c1)CCN3c1ccccc1	0	0	0	69	0	0
O=C(Nc1ccccc1C(=O)O)c1cncc(Br)c1	0	0	0	0	0	60
O=c1[nH]c2ccc(Cl)cc2c(-c2ccccc2)c1N1CCN(c2ccccn2)CC1	31	82	0	0	0	0
CCOC(=O)c1ccc(Nc2nnc3nc(C)cc(C)n23)cc1	0	0	0	0	0	0
Cc1n[nH]c(C)c1C(=O)CC1(O)C(=O)N(CCc2ccccc2)c2ccc(Br)cc21 (stereo unspecified)	0	0	0	55.7	0	66.2
CCOC(=O)c1c(C)[nH]c(C(=O)COC(=O)CSC)c1C	0	0	0	0	0	56.5
COc1ccc(NC(C)=O)cc1NC(C)C(=O)Nc1ccc(F)cc1 (stereo unspecified)	0	0	0	0	0	55

Assay outcomes deposited in PubChem BioAssay by several laboratories.
